In all, about 370,000 compounds went through this assay and about 3,800 (1%) were called active. Cut-off read from the data, not from the text of the source: active = activation above about 7.8%; inactive = the rest. What follows is part of a selection rich in actives, with near analogues and random picks from the rest.

The assay is described as follows: SMARCA2 (BRM) function activators, primary screen, cell-based, luminescence, high throughput (AID 652017).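 Note: 0% = vehicle wells and 100% = reference activator wells.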 To be noted: MG213 cells, MMTV-luciferase reporter, dexamethasone, overnight; at 9.1 µM; hits give high values. For orientation: In a reporter assay the amount or activity of a reporter protein is the signal.
`O=C(N/N=C/c1c(O)n(Cc2ccccc2)c(=O)[nH]c1=O)c1ccccc1`: the activation was 8.1% (active).

Turning to `COc1cccc(C(=O)N2C[C@H]3C[C@@H](C2)c2cccc(=O)n2C3)c1`, the activation was 0.48% (inactive).

Take `COP(=O)(Sc1ccccc1)C(Cc1ccccc1)NC(=O)OCc1ccccc1` (stereo not given): the activation was 0.4% (inactive).

Take `O=C(N/N=C/c1c(O)n(C2CC2)c(=S)[nH]c1=O)c1ccccc1`: the activation was 5.22% (inactive).

Consider `NCC(O)c1ccc(O)cc1` (stereo not given), for which the activation is -0.14% (inactive).

On to `Cc1ccccc1CCC[C@@H](CC1CCCCC1)CN(C)C(=O)Oc1ccccc1`, for which the activation is 0.55% (inactive).

Take `O=C1CC(=O)N(Cc2ccccc2)C(=O)N1CCCCCCN1C(=O)CC(=O)N(Cc2ccccc2)C1=O`: the activation is 1.8% (inactive).

On to `O=C(N/N=C/c1c(O)n(C2CC2)c(=S)[nH]c1=O)c1ccccc1Cl`, for which the activation is 1.16% (inactive).

Consider `Cc1cc(C)c2c(c1)NP(=S)(c1ccccc1)N2` (stereo not given), for which the activation was 9.88% (active).

Regarding `COc1ccc2c(c1)NP(=S)(c1ccccc1)N2` (stereo not given), the activation was 0.4% (inactive).

The record behind these values is PubChem BioAssay AID652017 (The Scripps Research Institute Molecular Screening Center, 2013).
